From PubChem
Efflux pump mplx: inhibitors of Candida antifungal efflux pumps expressed in yeast | S. cerevisiae Candida pump triplex, Nile Red efflux | inhibition, % at 10 µM | 330,000 tested, 0.44% active;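 active means plate passing quality check with inhibition over a set limit, or well fluorescence over plate mean plus 4 SD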;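 further: Nile Red retained in pooled yeast measured as flow cytometry median fluorescence; 0% = buffer negative control and 100% = Enniatin B positive control; higher means more Nile Red kept so more efflux inhibition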
V-ATPase pH: yeast V-ATPase proton transport regulation by pHLuorin | response, % at 10 µM | S. cerevisiae, pHLuorin cytosolic pH fluorescence | 350,000 tested, 0.37% active; in the data active means response mostly above about 7.3%, no sharp cut-off; inactive means mostly below about 5.4%; further: actives read high
AI-2 QS modul: Vibrio harveyi AI-2 quorum sensing modulation. Vibrio harveyi JMH597 AI-2 luminescence/OD600 ratio, 9 h; hits give low values; strain lacks LuxN and CqsS sensors; 0 = neutral-control median. activity change, % at 7.5 µM. 300,000 tested, 0.4% active; in the data active means activity change below about -75%, passing the limit was not always enough; inconclusive means no clear call, values can overlap the other calls;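 further: luminescence divided by OD600 gain over 9 h not by final OD600 alone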
SUMO Mot1 rescue: inhibitors of SUMOylation pathway: yeast Mot1-301 growth rescue; S. cerevisiae Mot1-301 growth rescue, ATP luminescence, 38.5C; percent above DMSO median, 100 means doubled; growth rescue, % at 18.8 µM; 320,000 tested, 1% active;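 active means every valid replicate shows activation above 250% relative to neutral control wells; inactive means the rest, any valid replicate at or below 250%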;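 further: OY570 slx delta 5 strain wells were the positive control but not used for scaling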
ATG4B inh: ATG4B (human) cysteine protease inhibition; ATG4B cleavage of LC3-PLA2, NBD-HPC fluorescence, 1 h; AID 504462; inhibition, % at 8.33 µM; 340,000 tested, 0.51% active; in the data active means inhibition above about 40%
Target sequence (Q9Y4P1 whole entry, looked up): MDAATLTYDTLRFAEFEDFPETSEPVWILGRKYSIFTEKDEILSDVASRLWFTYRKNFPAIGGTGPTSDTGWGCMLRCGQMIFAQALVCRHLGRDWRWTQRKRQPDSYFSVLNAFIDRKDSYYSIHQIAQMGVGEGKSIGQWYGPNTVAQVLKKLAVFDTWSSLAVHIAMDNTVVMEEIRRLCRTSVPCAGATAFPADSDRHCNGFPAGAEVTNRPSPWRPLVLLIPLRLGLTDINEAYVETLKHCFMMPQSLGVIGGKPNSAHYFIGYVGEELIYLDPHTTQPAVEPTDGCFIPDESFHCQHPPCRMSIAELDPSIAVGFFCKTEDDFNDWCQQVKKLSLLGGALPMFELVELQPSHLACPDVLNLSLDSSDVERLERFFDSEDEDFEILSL
* hit, by the source's call; ? = inconclusive; · = no result shown; + = active, no number. The list is not random: actives were taken first. Their share in the collection is about 2.5%.

SMILES | Efflux pump mplx | V-ATPase pH | AI-2 QS modul | SUMO Mot1 rescue | ATG4B inh
CCN(CC)c1ccc(/C=N/NC(=O)c2ccco2)c(O)c1 | 0 | 6 | -27 | 3 | -7
CC(CCc1ccccc1)NC(=O)CN1C(=O)NC2(CCCCC2)C1=O (stereo not given) | 0 | 4 | 5 | -11 | -1
Nc1ccccc1C#CC(=O)c1ccccc1 | 0 | -4 | -90* | 131 | -1
CCNc1nc(NCC)nc(N/N=C/c2ccc([N+](=O)[O-])o2)n1 | 0 | 1 | -158* | -15 | -2
Cc1ccccc1CSCCNC(=O)CCSc1ccccc1 | 0 | -3 | -7 | 322* | 2
O=C1[C@H](Cc2ccccc2)NCC=CC[C@@H](c2ccc(Cl)cc2)N1Cc1ccc(Cl)cc1 | · | -1 | · | · | -18
Cc1ccc(Oc2coc3cc(O)ccc3c2=O)cc1 | 0 | 3 | -94* | 3 | 4
Cc1ccc(NS(=O)(=O)c2ccc3c(c2)n(C)c(=O)n3C)c(C)c1 | 0 | -2 | 28 | 355* | -21
Cc1cc(C)c2sc(NC(=O)c3ccc([N+](=O)[O-])o3)nc2c1 | 0 | -5 | -86* | 67 | -13
CN(C(=O)CCN1C(=O)S/C(=C\c2ccccc2)C1=O)C1CCS(=O)(=O)C1 (stereo not given) | 0 | -3 | 39 | -11 | -2
O=C(NNC(=S)NC(=O)c1cccc([N+](=O)[O-])c1)c1ccc(Br)cc1 | -1 | -2 | -212* | -8 | 4
COCCN(C(=O)COC(=O)CSc1ccccc1)c1c(N)n(Cc2ccccc2)c(=O)[nH]c1=O | 0 | -1 | 24 | 356* | 0
COc1ccc(Cl)cc1NC(=O)C(C)N(C)Cc1cccc(Cl)c1Cl (stereo not given) | 0 | 3 | 20 | 6 | 3
CCC(C(=O)OCC(=O)Nc1ccc(SC(F)F)cc1)c1ccccc1 (stereo not given) | · | 3 | -89* | · | -10
Cc1cccc(NC(=S)N2CCN(Cc3ccccc3)CC2)c1C | 0 | 16* | -3 | 11 | -12
O=C(COc1ccc2c(c1)oc(=O)c1ccccc12)NCC1CCC(C(=O)O)CC1 (stereo not given) | 0 | 1 | 43 | 620* | -23
COc1ccccc1C(=O)OCC(=O)Nc1ccccc1OC(F)F | 0 | -2 | 15 | -14 | -6
CCn1cc(C(=O)NCCc2ccccc2)c(=O)c2cc(F)c(N3CCN(C)CC3)cc21 | 0 | 5 | 2 | 17 | -7
O=C(CCCC(=O)N1CCCC1)N1CCCC1 | 0 | 5 | 16 | -15 | -3
CCCCCCCCC(=O)NNC(=O)c1c(O)c2ccccc2n(CCC)c1=O | 0 | -3 | 8 | 312* | 10
O=C(N/N=C/c1cc([N+](=O)[O-])ccc1O)c1ccncc1 | 0 | -1 | -91* | 127 | 0
CCc1ccc(OCCNC(=O)c2cccs2)cc1 | 0 | -2 | -79* | 37 | -11
COc1ccc(C2Nc3ccc4ccccc4c3-c3c2c(=O)oc2ccccc32)cc1 (stereo not given) | 1.7* | -7 | 12 | -8 | ·
O=C(O)c1ccc(N/N=C/c2cccc(F)c2)cc1 | 0 | 2 | -79* | -4 | 1
O=C(CCSc1ccc(Br)cc1)c1ccc(O)cc1 | 0 | -1 | -77* | 23 | 9
SMILES | Efflux pump mplx | V-ATPase pH | AI-2 QS modul | SUMO Mot1 rescue | ATG4B inh
CN(C)/N=C/c1ccc(/C=N/NC(N)=S)o1 | 0 | -2 | · | 422* | -4
O=C(COC(=O)c1ccc(F)cc1F)Nc1cccc(S(=O)(=O)N2CCOCC2)c1 | · | -2 | · | · | -15
CCc1ccc(NCc2ccc(OC)c(Cn3ccnc3)c2)cc1 | 0 | 6 | -32 | 341* | -3
COc1cc2c(cc1OC)C(=O)N1[C@H]3c4cc(Cl)ccc4OC[C@@H]3[C@H](c3ccccc3)[C@]1(C)C(=O)N2 | · | 0 | · | 69 | -9
COc1ccc(C(=O)N/N=C/c2ccc(OC)c(COc3ccccc3)c2)cc1 | 0 | 4 | 14 | 705 | -1
Cc1cccc(N(Cc2cc3ccccc3[nH]c2=O)C(=O)c2cccs2)c1 | 0 | -2 | 29 | 206 | 1
O=C(N/N=C/C(Br)=C\c1ccccc1)c1cccs1 | 0 | 2 | 9 | 299* | -13
C/C(=N\NC(=O)CCc1ccccc1)C1C(=O)c2ccccc2C1=O | 0 | 2 | 44 | 48 | 4
CC1(C)N=C(c2cccc(F)c2)C(=O)N1 | 0 | 20* | -1 | 2 | -6
O=C1CCCC2=C1C(c1ccc(O)c(O)c1)Nc1ccc3ccccc3c12 (stereo not given) | 0 | -2 | 20 | -6 | -13
CC1CCN(C(=O)/C=C/c2ccc(C(C)(C)C)cc2)CC1 | 0 | 5 | -89* | -5 | 33
Cc1oc2c(c1C(=O)O)C(=O)c1ccccc1C2=O | 0 | -1 | -83* | 13 | -8
Clc1ccc(OCc2cc(-c3ccccc3)no2)c(Cl)c1 | 0 | 6 | 26 | -6 | 3
CSc1ccccc1C(=O)Nc1ccccc1C(=O)NC(C)C | 1 | -1 | 0 | -9 | 2
O=C(NCc1ccccc1Cl)c1ccccc1CCc1ccccc1 | 0 | -2 | 13 | 6 | 29
N#Cc1nc(-c2ccccc2F)oc1NCc1cccc2c1OCO2 | 0 | -2 | -87* | 6 | -8
C[C@H](NC(=O)c1nc[nH]c1C(=O)N1CCc2ccccc2C1)C(=O)OCc1ccccc1 | 0 | 8 | 13 | 23 | -7
CN(C)NC(=S)NC1(C)CCS(=O)(=O)C1 (stereo not given) | 0 | -5 | 5 | -8 | -5
CCc1ccc(C(=O)COC(=O)c2n[nH]c3ccccc23)cc1 | 0 | -3 | -78* | 396 | 4
CC(C)CNS(=O)(=O)c1ccc(CCC(=O)N2CCC(C(N)=O)CC2)cc1 | 0 | 3 | 10 | 228 | -2
CC(=O)c1ccc(NC(=O)c2ccc([N+](=O)[O-])o2)cc1 | 0 | 1 | -91* | 14 | -2
CCOC(=O)c1ccc(NC(=S)NCc2ccccc2)cc1 | 0 | 7 | -3 | 9 | 33
Cc1ccc(NC(=O)COC(=O)c2cc(=O)c3cc(F)ccc3o2)cc1 | · | 1 | · | · | -6
O=C1[C@H]2[C@@H](c3ccc(F)cc3)N3C(=O)N(c4ccc(Br)cc4)C(=O)[C@@]3(Cc3ccc(Cl)cc3)[C@H]2C(=O)N1C1CCCCC1 | 0 | 12* | 22 | 4 | 7
COc1ccc(NC(=O)C(=O)NCC2CCCN2S(=O)(=O)c2cccs2)cc1 (stereo not given) | 0 | 0 | 15 | 13 | 0
